The supplement of paper PMC9177965

Each compound was assayed on HT29 sg-Ctrl (RNF43 wildtype) (assay: cell viability activity relative to DMSO (negative = inhibition); higher = more viable cells (less growth inhibition)). Details: 5 µM; 96 h.
Description: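 Broad Repurposing Library primary screen at a single dose of 5 uM. HT29 sg-Ctrl and HT29 RNF43 G659fs CRISPR-edited isogenic cells were seeded at 2500 cells/well in 384-well plates in duplicate and treated for 96 h. Viability was read by CellTiter-Glo and reported as % activity relative to DMSO, with MG132 as the positive control (negative = growth inhibition).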

Compound | cell viability activity [%]
CC(C)c1ccc(C(=O)N=C(N)N)cc1S(C)(=O)=O | -5.71
CCOc1ccc(Cc2nccc3cc(OCC)c(OCC)cc23)cc1OCC | -25.2
Cc1ccc(/C=C2\CNC/C(=C\c3ccc(C)cc3)C2=O)cc1 | -92.7
C[C@@H]1COCCN1c1cc(=O)n2c(n1)N(Cc1cncc(Cl)c1)[C@H](C(F)(F)F)CC2 | 1.22
CCN(CC)CCNC(=O)c1ccc(NC(C)=O)cc1 | -3.92
CCN1CCN(c2ccc(C(C)(C)NC(=O)c3cc4[nH]c5ccccc5c(=O)c4cc3F)cn2)CC1 | -42.7
c1ccc(CNc2nc(NCc3ccccc3)c3ccccc3n2)cc1 | -41
COC(=O)[C@]12CCC(C)(C)C[C@H]1[C@H]1C(=O)C=C3[C@@]4(C)C=C(C#N)C(=O)C(C)(C)[C@@H]4CC[C@@]3(C)[C@]1(C)CC2 | -93.4
COc1cc2nc(N3CCC(N4CCCCC4)CC3)nc(NC3CCCCCC3)c2cc1OC | -95.5
CCn1c(=O)c(-c2cc[nH]n2)cc2c(C)nc(N)nc21 | -42.2
CNC(=O)c1ccccc1Nc1nc(Nc2ccc(N3CCOCC3)cc2OC)ncc1Cl | -70.3
Cc1nc(NC(=O)N2CCC[C@H]2C(N)=O)sc1-c1ccnc(C(C)(C)C(F)(F)F)c1 | -16
COc1ccc2c(O[C@@H]3C[C@H]4C(=O)N[C@]5(C(=O)NS(=O)(=O)C6CC6)C[C@H]5/C=C\CCCCN(C)C(=O)[C@@H]4C3)cc(-c3nc(C(C)C)cs3)nc2c1C | -23.2
NNc1nncc2ccccc12 | -40.8
Nc1ccc2cc3ccc(N)cc3nc2c1 | -47.4
CCCCNc1ncc2c(-c3ccc(CN4CCN(C)CC4)cc3)cn([C@H]3CC[C@H](O)CC3)c2n1 | -91.1
COc1cc([C@@H]2c3cc4c(cc3[C@@H](O[C@@H]3O[C@@H]5CO[C@@H](C)O[C@H]5[C@H](O)[C@H]3O)[C@H]3COC(=O)[C@H]23)OCO4)cc(OC)c1OP(=O)(O)O | -24.7
CNCc1ccc(-c2cc(-c3nc(-c4ccc(S(=O)(=O)C(C)C)cc4)cnc3N)on2)cc1 | -74.5
CCCCCCOc1nsnc1C1=CCCN(C)C1 | -58.7
NCCCCNCCCN | -2.46
CC(C)(C)c1ccc(S(=O)(=O)/C=C/C#N)cc1 | -95.4
COC(=O)Nc1nc2cc(C(=O)c3cccs3)ccc2[nH]1 | -78.3
